# Results: ChEMBL document CHEMBL4513216, “Probing the Open Global Health Chemical Diversity Library for Multistage-Active Starting Points for Next-Generation Antimalarials” (ACS Infect Dis, 2020)
# About 8,600 (12%) of roughly 69,000 compounds showed an effect of 50% or more. Many of the other results were omitted from the sample, so strong results are more common in it than they were.
# Tested on: Plasmodium berghei
# Experiment: Screen against P. berghei liver stage (PbLuc), transformed with Luciferase, at 10uM
# Format: functional, HepG2
# Conditions: tested at 10 uM
row,Structure (SMILES),INHIBITION [%]
1,CC1CN(C)CCN1C(=O)c1cnc2c(cnn2C2CCCC2)c1 (stereo unspecified),31.2
2,CCN1CCC(CC(=O)N[C@H](C(=O)O)c2cccc(F)c2F)CC1,-2.39
3,CCSc1ncc(Cl)c(C(=O)NC(CCSC)C(=O)O)n1 (stereo unspecified),15.9
4,COc1ccc(CN2CCO[C@H]3[C@H](Oc4ccccn4)CC[C@@H]32)cc1,41.2
5,O=C1CC[C@@H]2[C@@H](CCN2C(=O)c2ccsc2)N1CC1CC1,47.8
6,CCCn1ncc(-c2ccnc(N[C@@H]3C[C@H]4CC[C@@H]3C4)n2)c1C,49.9
7,C1CCC(CN2Cc3nnn(CC4CC4)c3C(COCC3CC3)C2)C1 (stereo unspecified),63.3
8,COc1ccc(CN2CCn3cc(CN4CCN(C)CC4)nc3C2)cc1,40.4
9,COc1ccc(-n2cc3nc(N)[nH]cc-3c2=O)cc1Cl,43.3
10,CC(C)N1CCc2ncn(C(C)C)c2C1C(=O)NCCN1CCCC1 (stereo unspecified),30.5
11,CCCNC(=O)c1sccc1N(C)S(=O)(=O)c1ccc(Cl)cc1,23.7
12,COc1ccccc1CNc1c(O)c(=O)c1=O,21.7
13,CSc1sc(NC(=O)Cc2c(C)nc(C)[nH]c2=O)nc1C,71.4
14,O=C1CCCN1C1CCCN(CCOc2ccc(F)cc2)C1 (stereo unspecified),31.2
15,Cc1cccc(C)c1Nc1noc2c1CN(C(=O)c1ccnn1C)CC2,45.5
16,CN(C)C[C@@H]1CN(C2CCN(c3ccc(Cl)cc3)CC2)C[C@@H]1CO,-86.5

row,Structure (SMILES),INHIBITION [%]
1,N#Cc1ccc(CN2CCN(C(=O)c3cc(C4CC4)[nH]n3)CC2)cc1,84.2
2,COCC(=O)N1CCCC(c2cccc(-n3ccnc3)n2)C1 (stereo unspecified),36.7
3,CN(CC(=O)NS(=O)(=O)c1cccs1)Cc1ccccc1,32
4,N#Cc1cccc(CN2CC[C@@H]3[C@@H]2CC(=O)N3Cc2cccnc2)c1,22.7
5,CC(=O)Nc1cccc2c1ccn2CC(=O)Nc1ncc[nH]1,25.8
6,Cc1ccc(C(C)N(C)Cc2nc3c(cnn3C)c(=O)[nH]2)cc1 (stereo unspecified),52.1
7,Cc1nccc(N2CCCC2CCNS(C)(=O)=O)n1 (stereo unspecified),10.9
8,Cc1cccc(CN2CCS(=O)(=O)[C@@H]3CCN(C(=O)C4CC4)CC[C@@H]32)n1,34.9
9,CCN(C(=O)CN1CCCC1c1ccc(F)cc1)c1ccccc1C (stereo unspecified),-55.1
10,Cc1cnccc1CN1CC[C@@](C)(O)[C@H](Oc2cccc(F)c2)C1,56
11,CCN(CC)C(CNCc1cc(F)cc(F)c1)c1ccco1 (stereo unspecified),34.1
12,O=C(NCc1ccco1)N1CCCCC1c1nc(-c2ccncc2)no1 (stereo unspecified),-31
13,CCC(C)(COc1ncccc1Cl)NCC(=O)Nc1ccc(Br)cn1 (stereo unspecified),36.5
14,CCn1c(CN2CCN(CCOC)CC2)nc2c(F)cccc21,46.95
15,O=C(Nc1cnc(N2CCOCC2)nc1)c1ccc(C(F)(F)F)cc1,77.9
